Records with an inconclusive call do not appear. Active and inactive are the calls of the source. Calls follow the shape of the dose curve; as a rule, active = well fitted inhibition curve with a large enough effect; inconclusive = small, poorly fitted or top-dose-only effect, or effect the other way; inactive = flat fitted curve, though single readings scatter.
target: Thyroid hormone receptor beta (Homo sapiens) (UniProt P10828); experiment: Concentration Response Confirmation Assay for Inhibitors of the Interaction of Thyroid Hormone Receptor and Steroid Receptor Coregulator 2, Fluorescein Fluoroprobe; conditions: TRbeta LBD / fluorescein-SRC2 peptide, fluorescence polarization, 5 h; series mostly up to 92.2 µM; activity, negative = inhibition: at the top concentration
Sequence (P10828 whole entry, looked up, the tested form may be a part): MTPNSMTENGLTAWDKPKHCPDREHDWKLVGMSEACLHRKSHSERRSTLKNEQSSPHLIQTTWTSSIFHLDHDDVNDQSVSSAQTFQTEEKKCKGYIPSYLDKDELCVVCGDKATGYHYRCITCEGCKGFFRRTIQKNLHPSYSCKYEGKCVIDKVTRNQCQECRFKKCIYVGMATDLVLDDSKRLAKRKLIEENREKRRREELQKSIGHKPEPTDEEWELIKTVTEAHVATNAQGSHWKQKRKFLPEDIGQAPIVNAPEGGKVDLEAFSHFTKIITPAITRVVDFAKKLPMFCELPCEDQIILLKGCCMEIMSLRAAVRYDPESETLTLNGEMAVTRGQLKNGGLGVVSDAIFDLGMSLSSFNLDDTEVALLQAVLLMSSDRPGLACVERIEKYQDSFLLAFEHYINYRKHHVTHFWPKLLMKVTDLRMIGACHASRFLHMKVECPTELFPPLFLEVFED
Description: NIH Molecular Libraries Probe Production Network [MLPCN] NIH Chemical Genomics Center [NCGC] MLPCN Grant: DK058080 Assay Provider: R. Kip Guy, St. Jude Children's Research Hospital NCGC Assay Overview: Thyroid receptor (TR) regulates many homeostatic processes including basal metabolism, cardiovascular function, body weight, and lipid trafficking. TR modulators are potential therapeutics for obesity and hyperlipidemias but current thyroid analogs have undesirable side effects, particularly cardiac stimulation. To identify inhibitors that specifically prevent the interaction of TR with the steroid receptor coregulator 2 (SRC2), a fluorescence polarization assay was screened (Arnold et al., 2006). This assay detects interaction of the ligand-binding domain of human TRbeta with a fluorescein labeled SRC2 peptide, corresponding to a 20 amino acid region of the nuclear receptor interaction domain. Small molecule inhibitors that block the interaction of TR and SRC2 are detected by a decrease in fluorescence polarization. This assay is a confirmation assay for AID 1469. Arnold, L. A.; Estebanez-Perpina, E.; Togashi, M.; Shelat, A.; Ocasio, C. A.; McReynolds, A. C.; Nguyen, P.; Baxter, J. D.; Fletterick, R. J.; Webb, P.; Guy, R. K. A high-throughput screening method to identify small molecule inhibitors of thyroid hormone receptor coactivator binding. Sci STKE 2006, p 13.
NCGC Assay Protocol Summary: Five uL/well 0.6 uM TRbeta and 20 nM SRC2 Fluorescein in protein buffer (20mM Tris hydrochloride, 100mM NaCl, 10% glycerol, 1mM EDTA, 0.01% NP-40, 1mM DTT, 1uM T3 and 5% DMSO) was dispensed into black solid 1536-well plates (Grenier) using a solenoid-based dispenser. Following transfer of 23 nL compound or DMSO vehicle by a pin tool, the plates were centrifuged 15 s at 1000 RPM and incubated 5 hr at ambient temperature. The plates were read by an Envision (Perkin Elmer) to detect fluorescence polarization of SRC2 Fluorescein (480 nm excitation and 535 nm emission). Data were normalized to unbound (all components except TRbeta) and bound SRC2 Fluorescein controls. In this assay, we provide % activity data for each concentration as well as potencies for the active compounds. Keywords: NIH Roadmap, MLPCN, MLI, MLSMR, qHTS, NCGC, qHTS, thyroid hormone receptor, steroid receptor coactivator, fluorescence polarization

activity, negative = inhibition, inactive:
CC1(C)C(N(O)C(=O)Nc2ccc(Cl)cc2)N(c2ccc(Cl)cc2)C(=O)N1CC(=O)NN (centres undefined) -8.24% [at 11.6 µM], CCN(C(=O)C1CCCN(c2ncnc3onc(-c4ccc(F)cc4)c23)C1)c1ccccc1 (centres undefined) 14.6% [at 184 µM], Cc1cccc(S(=O)(=O)c2cn(Cc3ccccc3)c3cc(N4CCC(C)CC4)c(F)cc3c2=O)c1 -4.12% [at 184 µM], C=CCSc1nnc2n(-c3ccccc3OC)c(=O)c3c4c(sc3n12)CCC4 3.76% [at 46.3 µM], Cc1nc2c3cc(F)ccc3n(Cc3ccccc3F)c2s1 -12.6% [at 46.3 µM], Cn1c(CCN2CCCCC2)nc2cc(NS(=O)(=O)c3ccc(Cl)cc3)ccc21 -6.74% [at 0.0112 µM], Nc1cccnc1Sc1cc(Cl)c(Cl)cc1Cl 6.55%, CC1(C)CC(=O)C(N=Nc2cccc(S(=O)(=O)N3CCOCC3)c2)=C(O)C1 10.4%

Potency, active:
CCOc1cc(C(c2c(C)[nH][nH]c2=O)c2c(C)[nH][nH]c2=O)ccc1OC(=O)c1cccc([N+](=O)[O-])c1 15.8 µM

Source: PubChem BioAssay AID1570 (National Center for Advancing Translational Sciences (NCATS), 2009)
